# Assay results reported in PubChem BioAssay (NCATS).
# Records with an inconclusive call do not appear. Values without a mark were called inactive. Calls come from the whole dose curve; as a rule, active = well fitted cell-killing curve with a large enough effect; inconclusive = small, poorly fitted or top-dose-only effect; inactive = flat fitted curve, though single readings scatter.
# Experiment: Cell Viability - LYMP2-013 (AID 970);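 note: cells exposed to compound for 24 h at 37 °C; 0% = DMSO only and full inhibition = tetraoctylammonium bromide control; nearly all actives have a fitted effect of over 55% in size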
# Settings: LYMP2-013 lymphoblastoid cells viability; series mostly up to 92.2 µM; activity change, negative = cytotoxic: at the top concentration
# Text: NIH Chemical Genomics Center [NCGC]
# NIH Molecular Libraries Screening Centers Network [MLSCN]
# National Institutes of Environmental Health Sciences [NIEHS]
# National Toxicology Program [NTP]
# We have developed a 1536-well cell-based assay for quantitative high throughput screening (qHTS) against a number of cell lines to determine in vitro cytotoxicity of small molecules. This particular assay uses a human lymphoblastoid cell line (LYMP2-013) purchased from Coriell Institute for Medical Research.
# NCGC Assay Protocol Summary:
# The CellTiter-Glo luminescent cell viability assay (Promega) is a homogeneous method to measure the number of viable cells in culture. The end point readout of this assay is based on quantitation of intracellular ATP, an indicator of metabolic activity, using the luciferase reaction. Luciferase catalyzes the oxidation of beetle Luciferin to oxyluciferin and light in the presence of ATP. The luminescent signal is proportional to amount of ATP present.
# Using the CellTiter-Glo luminescent cell viability assay, the amount of cellular ATP was measured in the lymphoblastoid cell line with complete culture medium following compound treatment for 24 hours. The assay was performed in opaque white Kalypsys 1536-well plates. In the screen, tetraoctylammonium bromide was used as positive control. Library compounds were measured for their ability to cause acute toxicity in the cell line, as reflected by a decrease in intracellular ATP levels, in a concentration-dependent manner. […] AC50 values were determined from concentration-response data modeled with the standard Hill equation.
# qHTS protocol for CellTiter Glo lymphoblastoid cellular assay
# [Step] [Parameter] [Value] [Description]
# 1. Reagent; 5 uL; 2500 lymphoblastoid cells/well
# 2. Time; 5 hr; 37 C incubation
# 4. Controls; 23 nL; Tetraoctylammonium bromide 6.4pM to 92 uM
# 5. Time; 24 hr; 37 C incubation
# 6. Reagent; 5 uL; CellTiter Glo reagent
# 7. Time; 30 min; Room Temperature
# 8. Detection; Luminescence; Viewlux plate reader
# Keywords: cell viability, cytotoxicity, lymphoblastoid cell line, luminescence, NTPHTS, NTPHTS_NCGC, NIEHS, DSSTox, MLSMR, MLSCN, NIH Roadmap, qHTS, NCGC
row,SMILES,"activity change, negative = cytotoxic"
1,O=C1C(c2[nH]c3ccccc3c2O)=Nc2ccccc21,-14.3%
2,CC(=O)Nc1ccccc1,5.92%
3,CCCCCCCC(=O)OCC(COC(=O)CCCCCCC)OC(=O)CCCCCCC,-2.55%
4,CCCCOC(=O)c1ccc(N)cc1,-8.01%
5,O=C(c1ccccc1)C(O)c1ccccc1 (configuration not stated),-7.77%
6,O=C(O)CCCCC1CCSS1 (configuration not stated),-4.49%
7,Cc1cc(C)nc(NS(=O)(=O)c2ccc(N)cc2)n1,0.287%
8,CC(=O)Nc1ccc(C(=O)O)cc1,0.287%
9,CCCC(O)C(CC)CO (configuration not stated),-0.768%
10,CC(=O)NS(=O)(=O)c1ccc(N)cc1,-2.09%
11,CCN(CC)C(=O)c1cccc(C)c1,-3.07%
12,Cc1c(N(C)C)c(=O)n(-c2ccccc2)n1C,-6.1%
13,O=C1c2cccc(O)c2C(=O)c2c(O)cccc21,-21.8%
14,Cc1cc(=O)[nH]c(=S)[nH]1,2.69%
15,COc1ccc(O)cc1,4.21%
16,CC1CC(OC(=O)c2ccccc2O)CC(C)(C)C1 (configuration not stated),-3.84%
17,CC(=O)OCC(COC(C)=O)OC(C)=O,-0.0624%
18,CC(=O)Nc1cccc(O)c1,1.83%
19,C=CCNC(N)=S,-6.21%
20,Nc1ccc(S(=O)(=O)c2ccc(N)cc2)cc1,-0.0165%
21,FC(F)(F)C(Cl)Br (configuration not stated),-1.88%
22,CCCCCC(N)=O,-1.12%
